# From PubChem BioAssay AID588590 (National Center for Advancing Translational Sciences (NCATS), 2011)
# About 4,000 (1%) of roughly 390,000 compounds were called active. Inconclusive results (about 7%) are left out. The sample as a whole holds a higher share of actives than the screen did. Values without a mark were called inactive. Calls follow the shape of the dose curve; as a rule, active = well fitted inhibition curve with a large enough effect; inconclusive = small, poorly fitted or top-dose-only effect, or another doubt; inactive = no such curve, though single readings can be large or run the other way.
# Molecular target: DNA polymerase iota (Homo sapiens) (UniProt Q9UNA4)
# Sequence (Q9UNA4 whole entry, looked up): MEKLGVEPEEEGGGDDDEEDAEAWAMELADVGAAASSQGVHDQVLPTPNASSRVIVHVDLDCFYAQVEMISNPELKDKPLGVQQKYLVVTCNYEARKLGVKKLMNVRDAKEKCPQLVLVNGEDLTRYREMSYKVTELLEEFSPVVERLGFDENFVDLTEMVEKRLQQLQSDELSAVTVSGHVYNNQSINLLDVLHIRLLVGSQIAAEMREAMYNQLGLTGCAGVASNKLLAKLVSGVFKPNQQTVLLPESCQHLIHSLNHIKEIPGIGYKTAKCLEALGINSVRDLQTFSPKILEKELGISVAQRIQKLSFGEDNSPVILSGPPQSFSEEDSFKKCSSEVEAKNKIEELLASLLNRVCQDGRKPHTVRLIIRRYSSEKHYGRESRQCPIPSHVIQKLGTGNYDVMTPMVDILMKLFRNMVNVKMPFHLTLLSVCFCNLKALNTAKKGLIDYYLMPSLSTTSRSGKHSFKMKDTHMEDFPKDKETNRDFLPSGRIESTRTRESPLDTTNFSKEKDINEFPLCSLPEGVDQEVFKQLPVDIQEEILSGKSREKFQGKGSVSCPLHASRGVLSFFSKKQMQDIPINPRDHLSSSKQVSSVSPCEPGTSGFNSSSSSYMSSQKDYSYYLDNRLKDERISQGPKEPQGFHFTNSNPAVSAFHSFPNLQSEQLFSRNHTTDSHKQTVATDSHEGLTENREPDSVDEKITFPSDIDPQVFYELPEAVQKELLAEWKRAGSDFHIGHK
# Assay: qHTS for Inhibitors of Polymerase Iota
# Conditions: Pol iota fluorescent replication assay, 10 min; series mostly up to 115 µM; activity, negative = inhibition: at the top concentration
# Outline: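 Fluorescent replication assay read twice, at 0 min and 10 min after adding 50 nM (final) substrate. Enzyme (10 nM) and compounds were first incubated 15 min at room temperature; enzyme-free buffer wells were negative controls.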
# Potency is read from the fitted curve at half-maximal effect.
SMILES,"activity, negative = inhibition",Potency
Cc1ccccc1CN1CCC(CNC(=O)c2c(C)oc3ncnc(N4CCCCC4)c23)CC1,-25.9%,
O=C(Nc1ccc([N+](=O)[O-])cc1)c1cnn2c1NC(=C1CC1)C=C2C(F)F,8.29%,
CN(C(=O)CSc1nnc(NC(=O)Nc2ccccc2)s1)c1ccccc1,8.04%,
Clc1cccc[n+]1CCCC[n+]1ccccc1Cl,3.89%,
Cc1ccc(CSc2nc3ccsc3c(=O)n2CCC(C)C)cc1,10.2%,
CN(C)c1ccc(/C=N\Nc2ccc([N+](=O)[O-])cc2[N+](=O)[O-])cc1Cl,-14%,
O=C(O)c1ccc(/C=C2\SC(=S)N(NC(=O)c3ccc(Br)cc3)C2=O)cc1,,22.4 µM (active)
CCN1CCN(CCCNC(=O)c2ccc3c(c2)sc2nc(-c4ccc(OC)cc4)cn23)CC1,21.9%,
CCOC(=O)c1c(S(=O)(=O)N2CCCC(C(=O)NCc3ccc(F)cc3)C2)c(C)n(CC)c1C (stereo not drawn),6.16%,
Cc1ccc(C=O)cc1Cl,27.8%,
COC(=O)c1ccccc1NC(=O)c1ccc2c(=O)n3c(nc2c1)CCCCC3,17%,
CCN(C(=O)COC(=O)CCOc1cccc(C)c1)c1c(N)n(Cc2ccccc2)c(=O)[nH]c1=O,22.8%,
O=C(CC1N=C2c3ccccc3N=C(SCc3cccc(Cl)c3)N2C1=O)NCc1ccc2c(c1)OCO2 (stereo not drawn),-13.6%,
O=C(O)C(c1ccccc1)N1C(=O)/C(=C\c2ccc(-c3cccc(Cl)c3)o2)SC1=S (stereo not drawn),,31.6 µM (active)
C=CCn1c(SCC(=O)NCC2CCCO2)nc2sc(C)c(C)c2c1=O (stereo not drawn),22.8%,
Cc1ccc(C)c(NC(=O)C2Cc3ccccc3CN2C(=O)OCc2ccccc2)c1 (stereo not drawn),-32.5%,
C=CCn1c(SCC(=O)NCCCO)nc2sc3c(c2c1=O)CCC3,45.2%,
C=CCNC(=O)CSc1nc2scc(-c3ccco3)c2c(=O)n1CC=C,,44.7 µM (active)
O=C1c2ccccc2-c2ncnc3c(N4CCOCC4)cc(N4CCOCC4)c1c23,12.6%,
O=[N+]([O-])c1ccc(N(CCO)Cc2ccccc2)c([N+](=O)[O-])c1,22.6%,
COc1ccccc1NC(=O)CN1C(=O)c2ccccc2Sc2ccc(C(=O)N3CCCC3)cc21,,79.4 µM (active)
C/C(CC(=O)N1CCN(C=O)CC1)=N\NC(=O)c1ccc(Br)cc1,-25.6%,
Cc1cccc(-c2nnc(SC(C)C(=O)Nc3ccccc3)n2C)c1 (stereo not drawn),3.47%,
O=C(NC(=S)Nc1ccc(Cl)c(C(=O)O)c1)c1cncc(Br)c1,-13.8%,
Cc1ccccc1Nc1nn2c(=O)c3ccc(C(=O)NCCc4ccc(Cl)cc4)cc3nc2s1,13.4%,
Cc1ccc(-n2c(=O)c3cccnc3n2CC(=O)NCc2ccc(F)cc2)cc1C,22.8%,
O=C(c1cc2c(s1)CCC2)N1CCN(c2ccccc2)CC1,,25.1 µM (active)
Cc1ccc2nc(COc3ccccc3NC(=O)Nc3ccc(F)c(Cl)c3)cc(=O)n2c1,35.4%,
